Assay [1] has as its system NIH3T3. Kind of assay: Cytotoxic Profiling of Annotated Libraries Using Quantitative High-Throughput Screening (AID 1296008). Also: nearly all actives have a fitted effect of over 60% in size. Also: potency is read from the fitted curve at half-maximal effect. The conditions noted are these: Five cell lines viability, CellTiter-Glo ATP luminescence, 48-72 h; max response: hits give low values. The procedure, abridged:
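Compounds were pin-transferred onto cells and incubated 48 or 72 hr at 37 degree Celsius, 95% humidity. CellTiter-Glo was added, plates sat 10 min at room temperature, then ATP-coupled luminescence was imaged as the viability read-out.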

A further assay relates to MCC-13. Nature of the assay: qHTS assay to identify novel small-molecules to repurpose for Merkel cell carcinoma treatment (AID 1296009). Also: nearly all actives have a fitted effect of over 60% in size. The settings on record: MCC and control cell lines, CellTiter-Glo viability, 72 h; series mostly up to 46 µM. The procedure, abridged:
(§1)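 qHTS format: cells treated with library compounds in DMSO across 8 (NPC) or 11 (MIPE) concentrations. Readout after 72 hr at 37 degree celsius was CellTiter-Glo luminescence.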

Another assay deals with MCC-26. Described as above. The settings on record: MCC and control cell lines, CellTiter-Glo viability, 72 h; series mostly up to 46 µM. Put shortly:
as §1

For a further assay, the system named is MKL-1. Described as above. The settings on record: MCC and control cell lines, CellTiter-Glo viability, 72 h; series mostly up to 46 µM. The procedure, abridged: as §1
Assay [2] deals with NIH3T3. The assay is described as above. The settings on record: MCC and control cell lines, CellTiter-Glo viability, 72 h; at 44.8 µM (top of the series) unless noted. The procedure, abridged: as §1
The test system of the next assay is WaGa. The description is as above. The conditions noted are these: MCC and control cell lines, CellTiter-Glo viability, 72 h; series mostly up to 46 µM. The procedure, abridged:
as §1

In the next assay the test system is CASKI. Kind of assay: Primary qHTS to identify gynecologic anti-cancer compounds using libraries of approved drugs and bioactive compounds (AID 1345084). Also: nearly all actives have a fitted effect of over 55% in size. The settings on record: Gynecologic cancer cell panel viability, ATPlite luminescence, 48 h; series mostly up to 57.5 µM. The procedure, abridged: (§2)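 Cells, 1,000 per well, were allowed to settle for 16 h at 37 C before compound addition. Five concentrations were tested for 48 h, and viability was read by ATPlite luminescence after 15 min at room temperature.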

For the next assay, the system named is Es-2. The assay is described as above. The conditions noted are these: Gynecologic cancer cell panel viability, ATPlite luminescence, 48 h; series mostly up to 57.5 µM. The procedure, abridged:
as §2

A further assay relates to HeLa. The description is as above. The settings on record: Gynecologic cancer cell panel viability, ATPlite luminescence, 48 h; series mostly up to 57.5 µM. Put shortly:
as §2

The subject of assay [3] is Hek293T. The assay is described as above. The conditions noted are these: Gynecologic cancer cell panel viability, ATPlite luminescence, 48 h, control line for the selectivity index; series mostly up to 57.5 µM. Put shortly: as §2
For the next assay, the system named is JEG-3. Described as above. The settings on record: Gynecologic cancer cell panel viability, ATPlite luminescence, 48 h; series mostly up to 57.5 µM. The procedure, abridged: as §2
A further assay deals with OV90. The assay is described as above. The conditions noted are these: Gynecologic cancer cell panel viability, ATPlite luminescence, 48 h; series mostly up to 57.5 µM. Put shortly: as §2
The next assay concerns PA-1. The description is as above. The settings on record: Gynecologic cancer cell panel viability, ATPlite luminescence, 48 h; series mostly up to 57.5 µM. The procedure, abridged: as §2
The test system of another assay is HACAT. Nature of the assay: qHTS assay to identify novel small-molecules to repurpose for Merkel cell carcinoma treatment (AID 1296009). Also: nearly all actives have a fitted effect of over 60% in size. The settings on record: MCC and control cell lines, CellTiter-Glo viability, 72 h. Put shortly: as §1
Another assay has as its system MKL-2. The assay is described as above. The settings on record: MCC and control cell lines, CellTiter-Glo viability, 72 h; series mostly up to 46 µM. Put shortly:
as §1

For a further assay, the system named is C33A. Kind of assay: Primary qHTS to identify gynecologic anti-cancer compounds using libraries of approved drugs and bioactive compounds (AID 1345084). Also: nearly all actives have a fitted effect of over 55% in size. The conditions noted are these: Gynecologic cancer cell panel viability, ATPlite luminescence, 48 h; series mostly up to 57.5 µM. The procedure, abridged:
as §2

For the next assay, the system named is SKOV3. Described as above. The conditions noted are these: Gynecologic cancer cell panel viability, ATPlite luminescence, 48 h; series mostly up to 57.5 µM. The procedure, abridged:
as §2

For another assay, the system named is UISO. Kind of assay: qHTS assay to identify novel small-molecules to repurpose for Merkel cell carcinoma treatment (AID 1296009). Also: nearly all actives have a fitted effect of over 60% in size. The conditions noted are these: MCC and control cell lines, CellTiter-Glo viability, 72 h; series mostly up to 46 µM. Put shortly: as §1
The subject of another assay is CAOV3. Kind of assay: Primary qHTS to identify gynecologic anti-cancer compounds using libraries of approved drugs and bioactive compounds (AID 1345084). Also: nearly all actives have a fitted effect of over 55% in size. The settings on record: Gynecologic cancer cell panel viability, ATPlite luminescence, 48 h; series mostly up to 57.5 µM. Put shortly:
as §2

For assay [4], the system named is HEK293T. Nature of the assay: qHTS assay to identify novel small-molecules to repurpose for Merkel cell carcinoma treatment (AID 1296009). Also: nearly all actives have a fitted effect of over 60% in size. The conditions noted are these: MCC and control cell lines, CellTiter-Glo viability, 72 h; at 44.8 µM (top of the series). Put shortly: as §1
The mark [5] stands for this setting: at 44.8 µM (top of the series) unless noted.

“And” between values parts separate entries of the source, which are not always exact repeats. Identical values can stand only once. Results filed as inconclusive are left out. A structure can be active in one record and inactive in another. Values without a mark were called inactive. The source made the active and inactive calls. Calls follow the shape of the dose curve; as a rule, active = well fitted curve in the direction sought with a large enough effect; inconclusive = small, poorly fitted or top-dose-only effect, or another doubt; inactive = no such curve, though single readings can be large; an effect the other way counts as inactive or inconclusive.
% is scaled to controls: 0 for no effect and ±100 for the full control effect.

Regarding `CCOc1cc(C(=O)Nc2ccc(Cl)c(-c3nc4ccccc4[nH]3)c2)cc(OCC)c1OCC`, in the assay with NIH3T3 [1], the max response is -3.49%. In addition, the result with NIH3T3 [1] and in the assay with NIH3T3 [2] was inactive. Also, the Potency result with MCC-13, with MCC-26, in the assay with MKL-1, in the assay on WaGa, with CASKI and with Es-2 was “inactive” in each case. Moreover, the Potency result in the assay on HeLa, in the assay on Hek293T [3], in the assay with JEG-3, with OV90 and in the assay on PA-1 was “inactive” in each case.

With `CC1(C)CNc2cc(NC(=O)c3cccnc3NCc3ccncc3)ccc21`, in the assay with NIH3T3 [1], the Potency was 10.3 µM (active). In addition, the max response in the assay on NIH3T3 [1] was -1.33%. Also, in the assay on HACAT (setting [5]), the call was inactive. Moreover, the Potency entry in the assay on MCC-13, in the assay on MCC-26, in the assay on MKL-1, in the assay with MKL-2, in the assay with C33A and in the assay on CASKI was “inactive” each time. Besides, the Potency entry with Es-2, in the assay with HeLa, with Hek293T [3], in the assay on JEG-3, in the assay on PA-1 and in the assay on SKOV3 was “inactive” each time.

`NS(=O)(=O)c1cc2c(cc1Cl)NC=NS2(=O)=O`: the max response with NIH3T3 [1] is 3.94%. Besides, the compound was called inactive with NIH3T3 [1], with HACAT (setting [5]) and with NIH3T3 [2]. The Potency result with MCC-13, in the assay with MCC-26, in the assay with MKL-1, in the assay with MKL-2, with UISO and in the assay on WaGa was “inactive” throughout. Also, the Potency entry in the assay on C33A, in the assay with CAOV3, in the assay with CASKI, in the assay with Es-2, with HeLa and in the assay with Hek293T [3] was “inactive” in each case. Besides, the Potency result in the assay on JEG-3, in the assay on PA-1 and with SKOV3 was “inactive” in each case.

On to `COc1ccc([C@@H]2CC(=O)c3c(O)cc(O[C@@H]4O[C@H](CO[C@@H]5O[C@@H](C)[C@H](O)[C@@H](O)[C@@H]5O)[C@@H](O)[C@H](O)[C@@H]4O)cc3O2)cc1O`, for which the max response with NIH3T3 [1] is 2.09%. Further, the call in the assay on NIH3T3 [1], in the assay with HEK293T [4] and with NIH3T3 [2] was inactive. Besides, the Potency entry in the assay on MCC-13, in the assay on MCC-26, in the assay with MKL-1, with MKL-2, in the assay on UISO and in the assay with WaGa was “inactive” each time.

In the case of `Cc1[nH]c(=O)c(C#N)cc1-c1ccc2nccn2c1`, in the assay with NIH3T3 [1], the max response was -20.6%. The call in the assay with NIH3T3 [1] and with NIH3T3 [2] was inactive. In addition, the Potency entry with MCC-13, in the assay on MCC-26, with MKL-1, with MKL-2, in the assay on UISO and in the assay on WaGa was “inactive” in each case. Moreover, the Potency entry in the assay with C33A, in the assay on CAOV3, in the assay with CASKI, with Es-2, in the assay on HeLa and in the assay with Hek293T [3] was “inactive” throughout. Besides, the Potency entry in the assay with JEG-3, in the assay with OV90, in the assay on PA-1 and in the assay on SKOV3 was “inactive” each time.

Regarding `Nc1ccc(S(=O)(=O)Nc2ccnn2-c2ccccc2)cc1`, the max response with NIH3T3 [1] is 4.45% and 3.04%. Also, the compound was classed as inactive in the assay on HACAT (at 17.4 µM (top of the series)) and with HACAT (at 44.8 µM (top of the series)). Moreover, the Potency result in the assay on MCC-13, in the assay with MKL-1, with MKL-2, with UISO, with WaGa and in the assay on C33A was “inactive” each time. Also, the Potency entry in the assay with CASKI, with Es-2, with HeLa, with Hek293T [3], with JEG-3 and with OV90 was “inactive” throughout. In the assay with PA-1, the Potency entry was “inactive”.

For the compound `O=C1CCCC2=C1C(c1[nH]ncc1Cl)N=C(Nc1nc3ccccc3o1)N2` (configuration not stated), the max response in the assay with NIH3T3 [1] was -1.09%. Also, the outcome with NIH3T3 [1], with HACAT (setting [5]) and with NIH3T3 [2] was inactive. In addition, the Potency entry in the assay with MCC-13, in the assay with MKL-1, in the assay with MKL-2, in the assay on UISO, in the assay with WaGa and with C33A was “inactive” throughout. In addition, the Potency entry with CAOV3, in the assay with CASKI, with Es-2, with HeLa, with Hek293T [3] and with JEG-3 was “inactive” each time. The Potency entry with OV90, in the assay on PA-1 and in the assay with SKOV3 was “inactive” throughout.
